Measured values reported in PubChem BioAssay (NCI).
Where “and” joins values, the source holds several entries; their conditions need not be identical. Equal values may be shown once. About 79,000 compounds went through this panel and 15% of them were active in at least one assay; those are over-represented in the sample as a whole. Unmarked numbers belong to inactive results. Calls of active or inactive are those of the source. No stated cut-off is given here; in the data, active means growth inhibition above about 70%; inactive means the rest.

Key:
[1] = NCI Yeast Anticancer Drug Screen. Data for the rad50 strain (AID 155);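 further: 0% = growth of vehicle-only cultures of the same strain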; details: S. cerevisiae rad50 strain growth inhibition; at 50.0 µM; hits give high values
Summary of the method: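 Inhibition values express reduced yeast growth in compound-treated cultures relative to vehicle-treated controls.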

[2] = NCI Yeast Anticancer Drug Screen. Data for the mec2-1 strain (AID 157); details: S. cerevisiae mec2-1 strain, at 50.0 µM, hits give high values
Summary of the method: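 Strain: mec2-1 (DNA repair/cell cycle alteration). Compound exposure, then growth measured; inhibition expressed relative to vehicle.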

[3] = NCI Yeast Anticancer Drug Screen. Data for the sgs1 mgt1 strain (AID 161);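 further: 0% = growth of cultures given vehicle only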; details: S. cerevisiae sgs1 mgt1 strain, at 50.0 µM, hits give high values
Summary of the method: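 Inhibition of yeast growth, normalised to vehicle-treated controls, is reported for a strain bearing genetic alterations in DNA damage repair.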

[4] = NCI Yeast Anticancer Drug Screen. Data for the cln2 rad14 strain (AID 165);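 further: 0% = growth equal to vehicle treated cultures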; details: S. cerevisiae cln2 rad14 strain, at 50.0 µM, hits give high values
Summary of the method: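 Compounds are applied to the cln2 rad14 yeast strain, and growth is then compared with that of vehicle-treated cultures to give inhibition.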

[5] = NCI Yeast Anticancer Drug Screen. Data for the bub3 strain (AID 167); details: S. cerevisiae bub3 mutant strain, at 50.0 µM, hits give high values
Summary of the method: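 Steps: expose the mutant yeast strain to compound; grow alongside vehicle-treated cultures; measure growth; express inhibition against the vehicle cultures.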

[6] = NCI Yeast Anticancer Drug Screen. Data for the mlh1 rad18 strain (AID 175); details: S. cerevisiae mlh1 rad18 strain growth inhibition; at 50.0 µM; hits give high values
Summary of the method: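 Read-out is yeast growth inhibition, calculated against vehicle-only controls. The compound was applied to a strain engineered with DNA damage repair alterations.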

Structure (SMILES)	growth inhibition [1]	growth inhibition [2]	growth inhibition [3]	growth inhibition [4]	growth inhibition [5]	growth inhibition [6]
CC(=O)O.CC(=O)O.[Co+2].[NH-]C(CCC(N)=O)C(=O)O.[NH-]C(CCC(N)=O)C(=O)O (configuration not stated)	15.2%	13.4%	34.2%	-4%	22.3%	19.9%
CCOC(=O)C[CH2][Sn]([Cl])([Cl])[Cl]	17.4%	22.5%	21.1%	12.3%	4.3%	20.9%
ICCCI	0.6%	-29.8%	16.1%	3.8%	19%	3.2%
CC1=NN(c2ccccc2)C(=O)C1N=Nc1ccc([As](=O)(O)O)c(O)c1 (configuration not stated)	15.9%	-8.6%	-6.8%	-19.9%	-26.5%	-3.65%
O=C(c1ccc([N+](=O)[O-])cc1)C1NC1c1ccccc1 (configuration not stated)	-24.2%	-16.6%	24%	-2.65%	22.3%	-15.7%
CC(C)OC(=O)C(C)Br (configuration not stated)	-0.1%	-3.05%	-8.35%	3%	3.1%	1.15%
Cc1cc(C)cc(C(O)(C(=O)O)c2ccccc2)c1 (configuration not stated)	-0.75%	-5.35%	-5.45%	5.55%	-5.9%	-4.9%
CC(=O)CC(C)=O.CC(=O)CC(C)=O.CC(=O)CC(C)=O.[Sm]	53%	13.8%	37.1%	31.9%	9.1%	33.8%
CCCCOC(=O)C(O)CF (configuration not stated)	-25.2%	-10.1%	-0.25%	1.6%	1.05%	-29.6%
CC(C)SP(=S)(SC(C)C)SC(C)C	8%	-10.1%	8.3%	-20.4%	4.15%	17.1%
COC(=O)C1C(=O)CC2N(C)C1C(C)(C)C2(C)C (configuration not stated)	47.9%	21.4%	60.6%	4.8%	38.4%	56.1%
Cc1cccc(N)c1	6.5%	-6.75%	1.35%	5.65%	14.2%	10.4%
CCCCC(Br)C(=O)OCC (configuration not stated)	26.1%	6.55%	-26.5%	-11.6%	10.9%	11.8%
NC(=O)COc1ccc([As]=O)cc1 (configuration not stated)	-1.9%	-14.9%	-11.9%	-48.8%	-33.3%	-15.8%
CC1CCC2C(C)C3C(CC4C5CC=C6CC(OC7OC(CO)C(O)C(OC8OC(CO)C(O)C(O)C8O)C7OC7OC(C)C(O)C(O)C7O)CCC6(C)C5CCC43C)N2C1 (configuration not stated)	-3.25% and 9.1%	11.8% and -8.5%	-5.75% and 10.2%	-6.3% and -9.3%	-1.65% and 1.95%	36.5% and 15.3%
CCN(CC)C(=O)N1CN(c2ccccc2)C2(CCN(CCCSc3ccc(F)cc3)CC2)C1=O	13.5%	0.65%	15.8%	12.4%	48.4%	20.6%
CCN(CC)C(=O)CCN1CC1	10.4%	-0.65%	12.3%	19.5%	5.1%	-1.25%
CCOC(CBr)OCC	14.4%	-4.75%	0.45%	-25.7%	7.55%	20.8%
Nc1ccc(/C=C/C(=O)Nc2ccc(S(=O)(=O)F)cc2)cc1	22.4%	96.2% (active)	21.1%	40.1%	99% (active)	95.5% (active)

Structure (SMILES)	growth inhibition [1]	growth inhibition [2]	growth inhibition [3]	growth inhibition [4]	growth inhibition [5]	growth inhibition [6]
CC[C@H]1CN2CCc3c([nH]c4ccccc34)[C@@H]2C[C@@H]1/C(=C\OC)C(=O)OC	8.45%	3.8%	18.6%	9.35%	21.6%	0.65%
COc1ccc2c(c1OC)CC(N)C2O (configuration not stated)	9%	3.55%	7.8%	4.3%	15.2%	3.25%
CNC(=O)Oc1ccccc1N	-2.8%	-1.15%	-5.05%	3.7%	-25.2%	-5.2%
CC1OP(=S)(N2C(=O)c3ccccc3C2=O)OC2CCCCC12 (configuration not stated)	11.8%	15.6%	4.4%	-26.4%	10.2%	-5.9%
O=C(O)C1C2C=Cc3ccccc3C21 (configuration not stated)	4.5%	2.9%	-11.3%	-26.6%	-6.2%	6.45%
NC(=Nc1ccccc1)N/N=C/c1c[nH]c2ccccc12	-15.2%	-14.9%	-20.2%	3.45%	-7.15%	-50%
c1ccc(CN2CCNCC2)cc1	-8.35%	-14.4%	1.9%	-14.1%	4.9%	-9.7%
O=C(Nc1ccccc1)C(Cl)(Cl)Cl	-10.1%	-25.8%	11.1%	-10.2%	-9.8%	19.8%
CC(O)CCC(=O)c1ccoc1 (configuration not stated)	6.4%	10.7%	1.45%	8.15%	14.3%	-71.7%
CCOC(=O)C(C(=O)OCC)P(=S)(S)c1ccccc1 (configuration not stated)	6.2%	-33.9%	-11.2%	9.2%	-9.6%	-10.1%
O=C1NN(c2ccccc2)C(=O)C1c1ccccc1 (configuration not stated)	24.2%	28.8%	17.4%	9.75%	-5.9%	41.5%
CN(C)c1ccccc1CN1CCCN(Cc2ccccc2N(C)C)C1c1ccc(N(CCCl)CCCl)cc1	92.4% (active)	40.4%	93.5% (active)	57.4%	15.1%	90.8% (active)
Nc1nnc[se]1	7.85%	5.35%	-8.1%	-1.55%	-4.2%	-1.6%
FC(F)(F)C1(F)N(Cc2ccccc2)C1(F)C(F)(F)F (configuration not stated)	9.1%	-7.5%	-10.3%	-6.65%	7%	-9.95%
Cc1cc(Cl)nc(N)n1	-5.3%	4.55%	-5.4%	-13.9%	10.1%	-21.4%
O=C(COc1ccc(Cl)c(Cl)c1)Nc1ccc[n+](Cc2ccc(S(=O)(=O)F)cc2Cl)c1	52.5%	27.9%	17.6%	58.2%	4%	8.5%
COC[C@]12CN(C=O)[C@H]3C4[C@H](OC)[C@H]1C3([C@@H](OC)C[C@H]2O)[C@@H]1C[C@@]2(O)[C@H](OC(=O)c3ccccc3)[C@@H]1[C@]4(OC(C)=O)[C@@H](O)[C@@H]2OC	9.45%	14.4%	-13.8%	-2.2%	0.2%	25.6%
CN(N=O)C(=O)NC1CCCCC1	-18.6%	-0.25%	-1.25%	-4.45%	-1.95%	13.8%
